PubChem BioAssay (NCATS)
Records with an inconclusive call do not appear. Entries that show only a call come without a potency. Active and inactive are the calls of the source. Calls come from the whole dose curve; as a rule, active = well fitted cell-killing curve with a large enough effect; inconclusive = small, poorly fitted or top-dose-only effect; inactive = flat fitted curve, though single readings scatter. Peptide text beside a SMILES is read from it. * marks the point of attachment. Hexanoyl = CCCCCC(=O)*

assay: U-118MG Cancer Cell Toxicity qHTS against the NCATS CANVASS Library (AID 1347351); settings: U-118MG viability, CellTiter-Glo luminescence, 72 h; series mostly up to 38.3 µM
From the text: Natural products and their derivatives continue to be wellsprings of nascent therapeutic potential. However, many laboratories have limited resources for biological evaluation, leaving their previously isolated or synthesized compounds largely or completely untested. To address this issue, the Canvass library of natural products was assembled (https://tripod.nih.gov/canvass), in collaboration with academic and industry researchers, for quantitative high-throughput screening (qHTS) across a diverse set of cell-based and biochemical assays. The pure (>85% purity by liquid chromatography/mass spectrometry [LC/MS]) Canvass library of 346 natural products were submitted by 45 academic laboratories and companies around the world. We collected pure natural products to circumvent deconvolution and structure elucidation due to time and resource limitations. The library was formatted into 1536-well plates and evaluated in 50 qHTS (in an 11-pnt concentration series) bioassays with broad scope of disease-relevant mechanisms. The resulting data set from 50 different assays was then systematically analyzed to identify overall trends and specific natural products with interesting biological activities. Reported herein are the results of each individual qHTS and their corresponding assay protocol. National Center for Advancing Translational Sciences (NCATS), Rockville, MD National Institute of Health (NIH), Bethesda, Maryland
Cancer Cell Toxicity protocol for cell lines COV-362, OV-KATE, OV-SAHO, UWB1.289, UWB1.289-WTBRCA1, HEK-293, HPAF-II, Panc-1005, SW1088, or U-118MG. 1. In a 1536 well, white solid bottom tissue culture plates (Corning 7494), corresponding cells (COV-362, OV-KATE, OV-SAHO, UWB1.289, UWB1.289-WTBRCA1, HEK-293, HPAF-II, Panc-1005, SW1088, or U-118MG) were dispensed in each well at a final concentration of 1000 cells / well (6uL volume) using the Multidrop Combi (Thermo Fisher Scientific) dispenser. 2. The plates were incubated for 4 hours at 37 degrees C/5% CO2/95% Rh. 3. Compounds were pin transferred (~23nL volume) via Wako Pin-tool (Wako Automation, Richmond VA) equipped with a 1536 pin head. The assay plates were treated with compounds in an 11-pnt concentration series with a final concentration range of […] to 85uM. 4. Bortezomib was used as a single dose control (0.5mM column 4, rows 1 - 32) at a final concentration of 1.9uM and as a 16pnt titration (1mM; 1:2 dilution; 16-points; n = 2; column 3, rows 1 - 32) with final concentration range of 0.1nM - 3.8uM. 5. The assay plates were incubated for 72 hours at 37 degrees C/5% CO2/95% Rh. 6. 3uL CellTiter-Glo detection reagent was then added to the plates (columns 2 - 48, rows 1 - 32) and incubated at room temperature for additional 15min. 7. Luminescence signal was acquired via the ViewLux plate reader (PerkinElmer) using a clear filter, 2 second exposure and 2x binning settings.
Potency is the fitted concentration of half-maximal effect.

Row | SMILES | Potency | outcome | activity change, negative = cytotoxicity
1 | COC(=O)[C@]1([C@H]2CCC(=O)O2)CC(=O)c2c(O)cc(C)cc2O1 | inactive |  | 
2 | C[C@]12CCC[C@](C)(C(=O)O)[C@@H]1CC[C@@]1(C)c3cocc3CC[C@H]21 | inactive |  | 
3 | C[C@H]1CCC2(OC1)O[C@H]1C[C@H]3[C@@H]4CC(=O)[C@]5(O)C[C@H](O)CC[C@@]5(C)[C@H]4CC[C@@]3(C)[C@H]1[C@H]2C (stereo not given in full) | inactive |  | 
4 | C/C=C/[C@H]1[C@H]2C(=O)c3c(O)c(C)c(O)c(C)c3[C@]1(C(=O)O)C(=O)C=C2C | inactive |  | 
5 | CO[C@H]1[C@@H](OC(=O)/C(C)=C\[C@@H]2O[C@@H]2[C@H]2O[C@H]2C)[C@H](O)[C@H](OCC23C[C@@H]4[C@H](C)CC[C@H]4C4(C=O)CC2C=C(C(C)C)C34C(=O)O)O[C@@H]1C (stereo not given in full) | inactive |  | 
6 | COC(=O)c1cc2cc3c(c(O)c2c(=O)o1)OC1(CC3)CC2=C(O1)C(=O)c1c(O)c(OC)cc(OC)c1C2=O (stereo not given) | inactive |  | 
7 | [C-]#[N+][C@@]12C(=O)[C@@H]3[C@@H](O[C@@]4(C(=O)N(C)c5cccc1c54)C3(C)C)C(=O)[C@@]2(C)C=C | inactive |  | 
8 | C=C1CC[C@@H](O[C@H]2C[C@@](O)([C@H](C)NC(=O)c3[nH]c(C)c(Cl)c3Cl)[C@H](O)[C@@H](C)O2)[C@@H]2C=C[C@H](C)C(/C(O)=C3/C(=O)[C@H](C(C)C)N([C@@H]4O[C@H](C)[C@H](OC(N)=O)[C@H](OC(C)=O)[C@@H]4OC)C3=O)[C@@H]12 (stereo not given in full) | inactive |  | 
9 | O=C1c2c(O)cc(O)cc2OC(c2ccc(O)cc2)C1O (stereo not given) | inactive |  | 
10 | C/C=C1/CN2C3CC1C1C=CC(=O)N4c5ccccc5[C@@]3(C[C@@H]2C2=C[C@H]3C5CC6N(CC[C@@]67c6ccccc6N(C2=O)[C@@H]37)C/C5=C/C)[C@H]14 (stereo not given in full) | 11.9 µM (active) |  | 
11 | COC1C(C)OC(OCC23C[C@@H]4[C@H](C)CC[C@H]4C4(C=O)CC2C=C(C(C)C)C34C(=O)O)[C@@H](O)[C@H]1O (stereo not given in full) | inactive |  | 
12 | C=CC(CCCCC)C1C(=O)NC(=O)C1C(=O)C1C(/C=C/C)C=CC2CC(C(=O)O)CC(C)C21 (stereo not given) | 21.1 µM (active) |  | 
13 | CC(C)=CCC/C(C)=C/Cc1cc([C@@H]2CC(=O)c3c(cc(O)c(CC=C(C)C)c3O)O2)ccc1O | inactive |  | 
14 | C[C@H]1C=C[C@H]2CCCC[C@@H]2[C@H]1C(=O)[C@H]1CC2=C(C(=O)O)CCN2C1=O | inactive |  | 
15 | C[C@@]12CCC[C@@](C)(C(=O)O)[C@H]1C[C@@H](O)[C@@]13C[C@@H](CC[C@@H]21)[C@](C)(O)C3 | inactive |  | 
16 | Oc1ccc(C2Oc3cc(O)c4c(c3[C@@H]2c2cc(O)cc(O)c2)[C@H]2C(c3ccc(O)cc3)c3c(O)cc5c(c3[C@H]2C4c2ccc(O)cc2)[C@H](c2cc(O)cc(O)c2)C(c2ccc(O)cc2)O5)cc1 (stereo not given in full) | inactive |  | 
17 | CO[C@@H]1[C@H](O)[C@@H](C)O[C@@H](OC[C@@H]2C(C)OC(=O)/C=C/[C@H](C)C(O[C@@H]3O[C@H](C)CC4(OC(=O)O[C@@H]4C)C3O)[C@@H](C)CC(C)C(=O)/C=C/[C@H]3OC23)[C@@H]1OC (stereo not given in full) | 16.8 µM (active) |  | 
18 | COc1cc2oc3ccccc3c(=O)c2cc1OC | 30.6 µM (active) |  | 
19 | CC1=C(C)C(=O)OC(C(C)C2(O)CCC3C4C5OC5C5(O)CC=CC(=O)C5(C)C4CCC32C)C1 (stereo not given) | inactive |  | 
20 | CCCCCC(=O)N[C@@H](CC(C)C)C(=O)N[C@H](C=O)CCC(=O)O (Hexanoyl-Leu-Glu-aldehyde) | inactive |  | 

Row | SMILES | Potency | outcome | activity change, negative = cytotoxicity
21 | COc1ccc([C@@H]2CC(=O)c3c(cc(O)c(C/C=C(\C)CCC=C(C)C)c3O)O2)cc1 |  | inactive [at 7.64 µM] | 
22 | C/C=C(/C)c1cc(O)c(C)c2c1Oc1cc(O)cc(C)c1C(=O)O2 | inactive |  | 
23 | COc1cc(C2OCC3C(c4ccc(O)c(OC)c4)OCC23)ccc1O (stereo not given) |  |  | -4.99% [at 7.64 µM] (inactive)
24 | C=C1C[C@H]2O[C@@H]3[C@@H]4[C@H](CC[C@@](C)(O)[C@@H]42)[C@H](C)COC3(C)[C@@H](OC(=O)CCCCCCC)C[C@H]1O (stereo not given in full) | inactive |  | 
25 | CC(C)=CCC[C@]1(C)[C@H]2CC(=O)[C@@]3(CO3)[C@@H]1C2 | inactive |  | 
26 | C=CC(C)(C)C(=O)[C@@H](C)[C@@H]1CC[C@@](C)(C=C)O1 | inactive |  | 
27 | CC(=O)O[C@H]1c2ccccc2-c2c3c(cc4c2[C@@H]1N(C(C)=O)CC4)OCO3 | inactive |  | 
28 | C/C=C(/C)c1c(Cl)c(O)c(C)c2c1Oc1c(Cl)c(O)c(Cl)c(C)c1C(=O)O2 | inactive |  | 
29 | COc1cc2c(cc1OC)[C@@H](c1ccc3c(c1)OCO3)C(C)[C@@H](C)C2=O (stereo not given in full) | inactive |  | 
30 | CC(C)=CCCC(C)(O)[C@H]1CC=C(C)C(O)C1 (stereo not given in full) | inactive |  | 
31 | C[n+]1cc2cc(C(N)=O)[nH]c3c(=N)c(Cl)c(N)c1c23 | inactive |  | 
32 | C[C@]12CC[C@]3(C1)[C@H](CC2=O)C[C@@H](OC(=O)c1ccccc1)[C@H]1[C@](C)(C(=O)O)CCC[C@@]13C | inactive |  | 
33 | COc1cc2c(cc1OC)[C@@H](c1ccc3c(c1)OCO3)C(C)C(C)C2=O (stereo not given in full) | inactive |  | 
34 | CCCc1c2c([nH]c(=O)c1C)C(=O)c1[nH]c(=O)c(C)c(CCC)c1C2=O | inactive |  | 
35 | COC(=O)[C@@]12Oc3cccc(O)c3C(O)=C1C(=O)C[C@H](C)[C@H]2O | inactive |  | 
36 | CC(C)C[C@@H]1c2c(O)c(C=O)c(O)c(C=O)c2O[C@]2(C)C=C[C@@H](C(C)C)C[C@H]12 | inactive |  | 
37 | COC(=O)[C@@]1(C)CCC[C@]2(C)c3cc(OC)ccc3CC[C@@H]12 | inactive |  | 
38 | CCC(C)=C1OC(=O)[C@H](C)[C@H](O)[C@H](Cc2cccnc2)NC(=O)C(NC(=O)c2ncccc2O)C(C)OC1=O (stereo not given in full) | inactive |  | 
39 | C/C=C(/CO)C(=O)O[C@@H]1[C@H](O)[C@@H](C(=O)OC)O[C@@H]2C[C@H]3OC(n4cnc5c(N)ncnc54)[C@H](OC)[C@H]3O[C@@]12O (stereo not given in full) | inactive |  | 
40 | COc1cc2c(c(O)c1O)C(=O)c1c(coc1C)C2=O | 21.1 µM (active) |  | 
